# Among all 1,200 compounds or so, about 55 (5%) were called active. About 15% were inconclusive and are not listed. Calls come from the whole dose curve; as a rule, active = well fitted inhibition curve with a large enough effect; inconclusive = small, poorly fitted or top-dose-only effect; inactive = no such curve, though single readings can be large or run the other way. This excerpt belongs to a sample that is enriched for actives.
# Test: qHTS Assay to Find Inhibitors of Chronic Active B-Cell Receptor Signaling: Hit Validation in Renilla Reporter Assay; note: nearly all actives have a fitted effect of over 70% in size
# Conditions: TMD8 IkB-Renilla luciferase reporter, NF-kB signaling; series mostly up to 57.5 µM; activity change, negative = inhibition: at the top concentration
# Outline: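 Dual-Glo luminescence read-out of constitutively expressed IkB-Photinus/Renilla luciferase reporters in ABC-DLBCL lines, used to retest primary hits; reporter enzymes differ from the click beetle luciferases used in the primary screen.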
# % is set by controls: 0 for no effect and ±100 for the full control effect; potency is the fitted concentration of half-maximal effect.
Compound,Potency,"activity change, negative = inhibition"
CCCc1noc2c1C(c1ccoc1)C(C#N)=C(N)N2 (stereo not given),23.9 µM (active),–
O=C(COc1ccccc1-c1ccccc1)N/N=C/c1ccc2ccccc2c1,–,-0.205% (inactive)
Cc1ccc2c(c1)C(=O)C(=O)N2CC1COc2ccccc2O1 (stereo not given),–,-20.1% (inactive)
O=C(CSc1nc2ccccc2c(=O)n1-c1ccccc1F)NC1CC1,–,-9.62% (inactive)
Cc1onc(-c2ccccc2)c1C(=O)Nc1cc(C(F)(F)F)ccc1N1CCOCC1,–,-17.3% (inactive)
CCOC(=O)c1c(C)n(C)c2ccc(OC)c(NC(=O)CN3CCN(C(=O)c4ccco4)CC3)c12,–,0.121% (inactive)
CCc1ccc(/C=N/NC(=O)c2cc(C3CC3)nc3ccccc23)s1,–,-10.8% (inactive)
CCOC(=O)C1=C(C)NC(C)=C(C(=O)OCC)C1C(=O)OCC(=O)NCc1ccccc1OC,–,20.3% (inactive)
COc1ccc(C)cc1NC(=O)CNC(c1ccccc1)c1ccc(C)cc1 (stereo not given),–,3.62% (inactive)
N#CC1=C(N)Oc2cc(N)ccc2C1c1cccc(Br)c1 (stereo not given),–,-21.5% (inactive)
COc1ccccc1-c1nnc2sc(-c3ccc(N(C)C)cc3)nn12,–,2.63% (inactive)
COc1ccc(C(=O)Nc2ccc(-n3nncc3-c3ccc(OC)c(OC)c3)cc2)cc1,–,-26.9% (inactive)
COc1cc2sc(-c3ccc(S(C)(=O)=O)cc3)c(C#CCO)c2cc1OC,–,-5.66% (inactive)
COc1ccc(C)cc1NS(=O)(=O)c1ccc(-c2cnc(C3CC3)o2)cc1,–,22.8% (inactive)
N=C1SCC(=O)N1c1ncc(Cc2ccccc2Cl)s1,8.49 µM (active),–
COc1cc(OC)c(OC)cc1/C=C/C(=O)c1ccc(NS(=O)(=O)c2ccc(C)cc2)cc1,–,-16.9% (inactive)
Cc1ccc(C(=O)O)cc1NC(=S)NC(=O)C(c1ccccc1)c1ccccc1,–,-23% (inactive)
COc1cc(/C=C2\N=C(c3ccccc3)NNC2=O)cc(OC)c1OC,–,24.1% (inactive)
O=[N+]([O-])c1ccc(Sc2nc3ccccc3o2)c([N+](=O)[O-])c1,3.01 µM (active),–
O=C(Oc1ccc(Cl)c2cccnc12)C12CC3CC(CC(C3)C1)C2,–,-1.45% (inactive)

Compound,Potency,"activity change, negative = inhibition"
CCCn1nc(Oc2nc(N(C)C)nc(N(C)C)n2)ccc1=O,–,-0.0736% (inactive)
Cc1cc(Cl)n2c(nc3cc(F)c(F)cc32)c1C#N,1.69 µM (active),–
C=CCNC(=S)N/N=C/c1cn(C)c2ccccc12,–,6.14% (inactive)
COc1cc(/C=C2\OC(=O)c3c(OC)cccc32)ccc1O,–,1.72% (inactive)
CC(=O)Nc1ccc(NS(=O)(=O)c2cc(-c3n[nH]c(=O)c4ccccc34)ccc2C)cc1,–,19.6% (inactive)
CCCC(=O)OCCNc1cc(Sc2nccn2C)c2nonc2c1[N+](=O)[O-],3.79 µM (active),–
O=C(c1cc([N+](=O)[O-])ccc1N1CCOCC1)N1CCN(c2ccccc2)CC1,–,0.66% (inactive)
COc1cccc(/C=C/C(=O)Nc2cc(S(=O)(=O)N3CCOCC3)ccc2OC)c1,–,1.3% (inactive)
COc1ccccc1/C=N/NC(=S)Nc1cccnc1,–,-2.9% (inactive)
COc1cc(OC)cc(C(=O)Oc2c(CN3CCOCC3)cc(Cl)c3cccnc23)c1,–,1.92% (inactive)
CCOc1ccc(NC(=O)c2cc(OC)nc3ccccc23)cc1,–,-0.0858% (inactive)
O=C(/C=C/c1ccccc1)c1ccc(NC2=NCCCS2)cc1,21.3 µM (active),–
CCOC(=O)C(C)N1C(=O)S/C(=C/c2ccc3c(c2)n(C)c(=O)n3C)C1=O (stereo not given),–,1.42% (inactive)
CCOC(=O)c1[nH]c(C)c(C(=O)OCC)c1C,–,-18.6% (inactive)
CC1CCc2c(sc(NC(=O)CSc3nc(N)cc(=O)[nH]3)c2C(N)=O)C1 (stereo not given),–,-9.45% (inactive)
Cc1cc(Cl)n2c(nc3ccccc32)c1C#N,1.9 µM (active),–
CCCCn1c(SCC(=O)c2cc(OC)ccc2OC)nc2cc(S(N)(=O)=O)ccc21,–,-0.961% (inactive)
CC1=CC(C)(C)N(S(=O)(=O)c2ccc(C)cc2)c2cc(C)ccc21,–,-7.09% (inactive)
CC(C)(C)c1ccc(C(=O)CCC(=O)NCc2ccccc2)cc1,–,-2.67% (inactive)
O=Cc1ccccc1OCCOc1ccccc1C=O,12 µM (active),–

# Source: PubChem BioAssay AID651568 (National Center for Advancing Translational Sciences (NCATS), 2012)
